# Bioassay records as filed in PubChem.
# A selection: hits, their analogues and other compounds. The true share with any hit is near 7.3%.
# FMDV antiviral = foot and mouth disease virus antiviral activity | FMDV antiviral cell-based qHTS | Potency, µM (highest dose often 57.9 µM), inactives show at the top dose activity change, negative = inhibition, most hits filed as inhibitors | actives 1.2% (n = 410,000) | AID 1159524; calls by dose curve; tested in HEK293T cells; note: read-out not given here; potency is the fitted concentration of half-maximal effect; nearly all actives have a fitted effect of over 45% in size
# AmpC detergent = AmpC beta-lactamase inhibition with detergent present; AmpC hydrolysis of nitrocefin, absorbance 480 nm, 0.01% Triton; Potency, µM (doses to about 114 µM), for inactives: at the highest dose activity change, negative = inhibition, hits mostly inhibitors; actives 0.041% (n = 370,000);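 note: potency is the fitted concentration of half-maximal effect; 0% = no-compound wells and -100% = no-enzyme wells; nearly all actives have a fitted effect of over 25% in size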
# Target sequence (P00811 whole entry, looked up): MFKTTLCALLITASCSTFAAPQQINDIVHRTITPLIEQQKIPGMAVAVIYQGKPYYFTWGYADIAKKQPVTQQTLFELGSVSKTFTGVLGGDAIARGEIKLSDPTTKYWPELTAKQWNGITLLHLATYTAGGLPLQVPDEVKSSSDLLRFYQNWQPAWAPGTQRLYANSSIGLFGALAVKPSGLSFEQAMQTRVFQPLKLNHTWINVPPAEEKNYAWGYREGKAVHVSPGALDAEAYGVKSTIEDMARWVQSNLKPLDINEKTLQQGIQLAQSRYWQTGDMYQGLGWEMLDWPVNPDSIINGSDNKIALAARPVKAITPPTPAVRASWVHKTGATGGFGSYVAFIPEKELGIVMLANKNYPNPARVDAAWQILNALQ
#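 AmpC (5.3 nM in the dispensed reagent) in 20 mM phosphate pH 7.0 with 0.01% (detergent screen) or 0.0001% Triton X-100 was preincubated with compounds for 15 min at room temperature. Nitrocefin was then added from an 800 uM solution, and hydrolysis was followed at 480 nm.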
# AmpC inh no detg = inhibitors of E. coli AmpC beta-lactamase without detergent; Potency, µM (titrated, usually from 57.1 µM), without a hit: top-dose activity change, negative = inhibition, most hits filed as inhibitors; AmpC nitrocefin hydrolysis, absorbance 480 nm, 0.0001% Triton; actives 0.52% (n = 330,000);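 note: potency is the fitted concentration of half-maximal effect; plate controls were no compound for no effect and no enzyme for full effect; nearly all actives have a fitted effect of over 20% in size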
#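 20 mM phosphate pH 7.0 + 0.01% (detergent screen) or 0.0001% Triton X-100; 5.3 nM AmpC reagent; cpd preinc 15 min RT; nitrocefin (800 uM stock) to start; A480 q20 s × 4 min; Activity was normalised to no-enzyme and no-compound control wells.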
# HCV inh = HCV inhibition. Huh7.5.1 HCVcc-Cre infection, luciferase reporter, 44 h. Potency, µM (titrated, usually from 41.8 µM), for inactives: at the highest dose activity change, negative = inhibition, actives largely listed as inhibitors. actives 3.4% (n = 340,000). AID 651820; note: potency is the fitted concentration of half-maximal effect
#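 Seed cells (1,000/well) for 4 h; treat with compound and infect with HCVcc-Cre, moi about 0.5. Incubate 44 h, then detect luciferase activity.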
# HCMV inh = inhibitors of human cytomegalovirus. actives 4.5% (n = 410,000). HFF cells, HCMV-luciferase reporter, 72 h; stronger effect = lower value. activity change, negative = inhibition, % at 57.5 µM. AID 1259415; in the data active = activity change below about -60%; inconclusive = no clear call, values can overlap the other calls; inactive = above about -39%
#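 Two-dose cell screen: HFF monolayers treated with compounds and infected with luciferase-expressing HCMV at 1 PFU/cell, 72 h at 37C, then lysed for luciferase measurement.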
# * marks the source's active call; other numbers are inactive results; u = inconclusive; x = no result given; [ ] = another dose, or the depositor's remark. Unless noted, calls come from the whole dose curve; as a rule, active = well fitted curve in the direction sought with a large enough effect; inconclusive = small, poorly fitted or top-dose-only effect, or another doubt; inactive = no such curve, though single readings can be large; an effect the other way counts as inactive or inconclusive. Unless noted, % is set by controls: 0 for no effect and ±100 for the full control effect.
SMILES,FMDV antiviral,AmpC detergent,AmpC inh no detg,HCV inh,HCMV inh
O=C(Cc1cccc(F)c1)Nc1ccc2c(c1)CCC2,39%,u,-14%,-2%,-98*
Cc1nn2c(NCCCn3ccnc3)cc(C(C)C)nc2c1-c1ccccc1,-21%,-1%,132%,-70%,u
Cc1cnc(NC(=O)CSC(=S)N2CCOCC2)s1,6%,2%,-9%,-4%,-23
O=S(=O)(c1cccc(F)c1)N1CCC(Oc2ccc(-n3cnnn3)cc2)CC1,u,17%,x,x,-96*
CCOc1cc(C=O)c(Br)cc1OC1CCCC1,-30%,1%,-15%,-26%,-62*
O=C(Nc1c(-c2ccccc2)[nH][nH]c1=O)c1cccc(C(F)(F)F)c1,-14%,x,x,x,-12
CC(=O)N(C)c1ccc(OCC(O)Cn2c(C)nc3ccccc32)cc1 (centres undefined),u,1%,27%,11µM*,-25
COc1ccc(-c2nn(-c3ccccc3)cc2C(=O)Nc2cccc(C(=O)O)c2)cc1[N+](=O)[O-],-15%,-3%,3.5µM*,6%,2
O=C(Nc1nnc(SCc2cc(=O)c3ccccc3[nH]2)s1)c1ccccc1,u,19%,x,x,-18
Cc1ccccc1-n1c(O)c(C=Nc2ccc3c(c2)OCO3)c(=O)[nH]c1=O,-15%,-15%,-31%,19%,4
O=C(Nc1cc(Sc2nc3ccccc3s2)cc([N+](=O)[O-])c1)c1ccccc1F,-11%,-1%,u,10µM*,1
COc1ccc(OC)c(-c2csc(NC(=O)Cc3ccc(F)cc3)n2)c1,15%,6%,-14%,u,10
COc1ccc(OC)c(C2=NOC(C(=O)N3CCCc4ccccc43)C2)c1 (centres undefined),-4%,-16%,0%,u,-60*
CCC[C@H]1[C@@H](NC(=O)NCc2ccco2)CC[C@@]23CCCN2C(=O)CCC[C@@H]13,x,x,x,x,-22
Cc1ccc2occ(CC(=O)N(Cc3ccc(N(C)C)cc3)C3CCS(=O)(=O)C3)c2c1 (centres undefined),-20%,6%,x,x,21
CC(C)(C)c1cc(CP(=O)(c2ccccc2)c2ccccc2)cc(C(C)(C)C)c1O,u,u,57%,16µM*,-14
O=C(CS(=O)(=O)Cc1ccccc1)Nc1ccccn1,13%,6%,-19%,-6%,-102*
CCOc1ccc(NC(=O)c2cccc(S(=O)(=O)NCc3cccnc3)c2)cc1,-24%,x,x,x,14
Cc1ccc([N+](=O)[O-])c(NC2OC(CO)C(O)C2O)c1 (centres undefined),-1%,-1%,1%,25%,63
CCc1c(O)c(-c2ccccc2)c(=O)n(-c2ccccn2)c1-c1ccccc1,10%,-5%,-12%,12%,1
Clc1ccc(C2=Nn3c(Cn4nnc5ccccc54)nnc3SC2)cc1,-23%,-4%,-14%,0%,157
CCOc1ccccc1-c1nc(CN2CCCN(C(=O)c3ccco3)CC2)c(C)o1,3%,-4%,68%,x,-101*
COc1ccc(C(=O)NC(=S)NNC(=O)c2ccc(C)cc2)cc1,-4%,x,x,u,-28
Cc1ccc(S(=O)(=O)Nc2ccc3c(c2)C(=O)N([C@@H](C)CO)C[C@@H](C)[C@@H](CN(C)C(=O)NC2CCCCC2)OCCCC[C@H](C)O3)cc1,1%,x,x,x,-4
CC[C@H]1CN2CCc3cc(OC)c(OC)cc3C2C[C@@H]1C[C@H]1NCCc2cc(OC)c(OC)cc21 (some centres undefined),-20%,x,x,0.32µM*,-97*
SMILES,FMDV antiviral,AmpC detergent,AmpC inh no detg,HCV inh,HCMV inh
COc1ccc(Br)cc1/C=N/N1C(=O)CSC1=S,-13%,u,28µM*,17%,37
Cc1ccc(CNC(=O)Cc2ccc(-n3c(=O)[nH]c4ccsc4c3=O)cc2)cc1,6%,u,-45%,2%,-62*
CC1Sc2ccc(S(=O)(=O)N3CCC(C(=O)Nc4cccc(Cl)c4)CC3)cc2NC1=O (centres undefined),20µM*,3%,-28%,3.2µM*,-100*
CCOc1ccc(-n2ccnc(SCC(=O)Nc3ccc(OC)cc3OC)c2=O)cc1,-28%,3%,-30%,8.9µM*,-24
O=C(Oc1c(-c2ccccc2Cl)oc2ccccc2c1=O)c1ccc(Cl)cc1,8%,-6%,18µM*,2%,8
CS(=O)(=O)c1ccc(C(=O)Nc2cccc(-c3nc4ccccc4[nH]3)c2)cc1,u,-11%,-41%,u,27
O=C(c1cc2ccccc2cc1O)N1CCN(c2ccc([N+](=O)[O-])cc2)CC1,-10%,u,u,u,3
CN1CCc2c(OCC(=O)N3N=C(c4cccs4)CC3c3ccc(F)cc3)cccc2C1=O (centres undefined),u,-7%,78%,4%,-89*
COc1ccc(NS(=O)(=O)c2cc(NC(=O)c3cccnc3Cl)ccc2N2CCCC2)cc1,72%,6%,36%,u,10
O=C(N/N=C/c1ccc([N+](=O)[O-])o1)c1ccncc1,-5%,7%,-10%,u,-31
O=C(Nc1ccc(Cl)cc1)Nc1nnc(CSc2ccc(Cl)cc2)s1,u,-11%,-18%,u,-85*
CCC(=O)N1CCCc2cc(S(=O)(=O)N3CCN(c4ccccc4F)CC3)ccc21,u,u,56%,13µM*,u
O=C(CC(=O)c1ccccc1O)c1ccc(F)cc1,28%,3%,-34%,32µM*,23
Clc1cccc(Cc2c(-c3ccco3)nc3ccc(Br)cn23)c1,25µM*,x,x,x,25
COc1ccccc1Nc1c2c(nc3ccc(NC(=O)c4ccc(N(C)C)cc4)cc13)CCCC2,-27%,9%,x,x,-101*
CC(=O)NC(c1ccc(N(C)C)cc1)c1cc(Cl)c2cccnc2c1O (centres undefined),-24%,x,x,x,-100*
COC(=O)C1=C(C)N(Cc2ccccc2)C(=NCc2ccccc2)N[C@H]1c1ccccc1,-25%,-1%,42%,u,-70*
O=C(Nc1ccccc1)[C@H]1[C@H](CO)[C@H]2Cn3c(cccc3=O)[C@H]2N1C(=O)C1CC1,x,x,x,x,42
CSc1ccc(/C=C/c2cc(=O)c3ccccc3[nH]2)cc1,-28%,-5%,-36%,u,-25
COC(=O)[C@H](C)N(Cc1ccc(Cl)c(Cl)c1)S(=O)(=O)CCNC1CCCC1,-19%,x,78%,u,x
CCCCNC(=S)NNC(=O)CCn1nc(C)c(Br)c1C,12%,-3%,-6%,17%,-106*
COc1ccc(-n2c(C)c(C(C)=O)c3cc(OC(C)=O)ccc32)cc1,-14%,-14%,-13%,u,-80*
